Compound activity: PubChem BioAssay, several laboratories
C-LANA FP – KSHV C-LANA DNA binding inhibition | MBP-C-LANA/FAM-LBS DNA binding, fluorescence polarization | actives 0.078% (n = 340,000) | inhibition, % at 9 µM;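 active = highest replicate inhibition at or above 60% at 9 µM, even if other replicates fall short; inactive = all replicates below 60% inhibition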;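 note: 0% = neutral control wells and 100% = 4 µM acridine orange control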
Keap1-Nrf2 PPI – Keap1-Nrf2 (human) interaction inhibition; Keap1 Kelch-Nrf2 peptide fluorescence polarization, 1536-well; inhibition, % at 9.4 µM; actives 0.15% (n = 340,000); AID 504523; Q14145; in the data active = inhibition above about 12%;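 note: human Keap1 Kelch domain with fluorescein labeled Nrf2 9mer peptide probe; 0% = neutral control wells and 100% = peptide positive control; higher means more block of Keap1 binding to Nrf2 peptide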
E coli Lon inh – inhibitors of E. coli Lon protease. inhibition, % at 7.94 µM. actives 0.42% (n = 360,000). purified E. coli Lon protease, fluorescence polarization; in the data active = inhibition above about 13%, passing the limit was not always enough;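 note: 0% = enzyme with probe and DMSO and 100% = no enzyme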
Target sequence (P0A9M0 whole entry, looked up): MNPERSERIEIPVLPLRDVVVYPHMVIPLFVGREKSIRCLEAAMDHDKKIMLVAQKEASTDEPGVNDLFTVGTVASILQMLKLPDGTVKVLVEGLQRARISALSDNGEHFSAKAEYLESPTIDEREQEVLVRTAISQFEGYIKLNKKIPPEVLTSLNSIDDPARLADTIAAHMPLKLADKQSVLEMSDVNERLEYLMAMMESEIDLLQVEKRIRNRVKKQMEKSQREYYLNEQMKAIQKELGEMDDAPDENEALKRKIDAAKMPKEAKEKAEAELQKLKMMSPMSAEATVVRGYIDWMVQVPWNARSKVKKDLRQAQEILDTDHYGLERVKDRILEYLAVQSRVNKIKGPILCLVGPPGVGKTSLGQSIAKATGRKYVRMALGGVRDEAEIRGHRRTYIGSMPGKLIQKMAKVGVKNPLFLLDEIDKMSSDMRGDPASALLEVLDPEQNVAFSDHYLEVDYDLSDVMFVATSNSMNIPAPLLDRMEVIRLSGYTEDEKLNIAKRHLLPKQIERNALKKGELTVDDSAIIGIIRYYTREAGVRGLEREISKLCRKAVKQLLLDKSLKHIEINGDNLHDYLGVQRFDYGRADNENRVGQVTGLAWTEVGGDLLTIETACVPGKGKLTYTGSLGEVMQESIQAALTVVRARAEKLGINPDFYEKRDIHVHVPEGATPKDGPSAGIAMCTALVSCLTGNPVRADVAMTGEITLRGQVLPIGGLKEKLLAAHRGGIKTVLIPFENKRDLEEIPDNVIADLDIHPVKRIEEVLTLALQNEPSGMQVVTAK
RTF Ca sens act – increases calcium sensitivity of human cardiac regulated thin filaments. actives 0.24% (n = 340,000). P19429+P45379. IANBD-labeled TnC RTF fluorescence at EC20 calcium; 0% EC20 calcium, 100% full calcium. activation, % at 7.2 µM;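 active = activation above the mean over all tested compounds plus 3 SD, cut at about 30% in these data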;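 note: rise in fluorescence read as greater calcium sensitivity of cardiac thin filaments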
Cardiac RTF inh – cardiac RTF calcium desensitization; P19429+P45379; IANBD-labeled cardiac RTF, Ca2+ fluorescence; inhibition, % at 7.15 µM; actives 0.12% (n = 340,000);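 active = inhibition above the mean inhibition of all tested compounds plus 3 SD, cut at about 17% in these data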;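 note: assay run at fixed EC70 calcium of 1.6 mM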
Numbers without * were called inactive; i = inactive; . = not tested or not shown; + = active, no number. A selection: hits, their analogues and other compounds. The true share with any hit is near 0.82%.

SMILES	C-LANA FP	Keap1-Nrf2 PPI	E coli Lon inh	RTF Ca sens act	Cardiac RTF inh
Cc1cc(C)nc(SCCCNCc2ccc(Br)cc2)n1	-1.9	-4.5	8.7	31.8*	-1.4
O=C1NC[C@H](Cc2ccccc2)N(C[C@@H]2CCCN2C[C@H](Cc2ccc(O)cc2)N2C[C@H](Cc3ccccc3)N(CCc3ccccc3)C(=O)C2=O)C1=O	.	.	-15.1	.	.
Cc1ccc(/C=C2\SC(=S)N(/N=C/c3cc([N+](=O)[O-])ccc3O)C2=O)o1	73.6*	8.7	-2.1	-3.3	3.1
COc1ccc(N=Cc2sc(O)c3ccccc23)cc1	-1.6	-32.2	-375.6	79.3*	-145.4
O=C(CC1CCCC1)N1CCN(S(=O)(=O)c2ccccc2)CC1	.	-44.2	2.3	33.4*	-124.5
O=C(O)c1ccc(NS(=O)(=O)c2ccc3c(c2)C2C=CCC2C(c2ccccc2F)N3)cc1 (stereo unspecified)	107.6*	-4.2	-3.8	1.1	-17.0
COc1cccc(Nc2nc(C(N)Cc3ccccc3)cs2)n1 (stereo unspecified)	.	.	0.6	.	.
CC(C)(C)C(=O)c1c(N)[nH]c(C(=O)c2ccccc2)c1-c1c(F)cccc1F	.	.	-2.8	.	.
COc1ccc(NC(=O)/C(C#N)=C\c2ccc(N3CCOCC3)o2)cc1	-44.8	-293.8	i	135.0*	-161.3
COc1ccc(/C=C2\SC(=S)N(CCC(=O)N3CCCCC3)C2=O)cc1	0.5	3.6	-2.7	-1.0	6.1
O=C1c2cccc3c([N+](=O)[O-])ccc(c23)C(=O)N1O	2.9	19.9*	42.8	7.4	-8.3
C=CCN1C(=O)c2cccc3c(Br)ccc(c23)C1=O	-0.3	-1.1	-7.9	-0.9	-10.6
O=c1[nH]c2ccc(N=Cc3c(O)ccc4cc(Br)ccc34)cc2[nH]1	0.4	-2.7	-147.8	30.4*	-12.9
O=C(NNC(=O)c1ccccc1-n1cccc1)c1cccnc1	.	.	-1.6	.	.
O=C(COC(=O)c1ccc(O)cc1)Nc1ccc2c(c1)OCCO2	2.6	-2.9	-4.0	29.8*	2.8
COc1ccc(OC)c(-c2c3cc(O)c(=O)cc-3oc3cc(O)c(O)cc23)c1	166.6*	+	+	+	i
Nc1ccc(-c2c3ccc(=O)cc-3oc3cc(O)ccc23)cc1C(=O)O	110.2*	25.8*	-117.5	+	i
CCOC(=O)[C@]12Cc3c(cc(OC)c(OC)c3OC)[C@H]1N(Cc1ccccc1)C(=O)c1cc(OC)ccc12	.	.	-8.8	.	.
CCCCN(C)C(=O)c1sc(=O)n(Cc2ccc(Cl)c(Cl)c2)c1C	.	.	2.5	.	.
Cc1ccc(C(=O)COC(=O)C2CCC2)cc1	-1.3	1.2	-11.0	62.9*	-5.3
O=C(COC(=O)c1c2c(nc3ccccc13)/C(=C/c1ccco1)CC2)NC1CCCC1	0.8	1.9	2.6	-7.1	17.4*
Cn1cccc1/C=C1\CCC/C(=C\c2cccn2C)C1=O	-12.4	-133.8	-339.3	181.2*	-309.7
CCCCN1C(=O)/C(=C/C=C2/CC(C)(C)CN2C)SC1=S	-19.1	-121.9	.	396.2*	-456.5
O=C(Nc1ccc(F)cc1)Nc1nnc(-c2ccccc2)o1	-0.2	2.5	-4.2	-3.8	-1.7
O=C(NCCCN1CCOCC1)c1c(-c2ccccc2)oc2c1C(OCCCCCO)CCC2 (stereo unspecified)	.	.	-7.9	.	.
SMILES	C-LANA FP	Keap1-Nrf2 PPI	E coli Lon inh	RTF Ca sens act	Cardiac RTF inh
c1ccc(COc2cccc(-c3cc4nc(NCCCn5ccnc5)ccn4n3)c2)cc1	.	.	7.6	.	.
O=C(CN1C(=O)/C(=C/c2ccco2)SC1=S)Nc1ccc(O)c(C(=O)O)c1	101.2*	0.7	-45.8	-11.7	2.9
OC[C@@H]1CN(Cc2ccc3c(c2)OCO3)C[C@H](n2cnc3c(NCc4ccncc4)ncnc32)O1	.	.	-5.3	.	.
CC(=NNC(=O)c1ccncc1)c1ccccc1O	-0.5	-5.9	-0.4	0.9	-12.7
CN1CCN(c2nc3c(c(=O)n(C)c(=O)n3C)n2Cc2ccccc2F)CC1	1.3	0.6	3.4	52.2*	4.3
CS(=O)(=O)Nc1cccc(-c2cc(NC=O)c3ncc(-c4ccc(F)c(Cl)c4)n3c2)c1	.	.	-26.1	.	.
O=c1[nH][nH]c2c(N=Cc3ccccc3O)ccc(F)c12	86.8*	-1.6	25.2*	-24.2	34.4*
O=C(Nc1ccccc1)c1ccc(NCCc2ccccc2)c([N+](=O)[O-])c1	-2.1	4.1	-10.2	96.3*	-4.7
COc1ccc(NC(=O)C2CCCN2S(=O)(=O)c2ccc3c(c2)C(C)(C)C(=O)N3C)cc1 (stereo unspecified)	.	.	-0.5	.	.
COc1ccc(CCN(Cc2ccccn2)C(=S)Nc2ccc(C)cc2)cc1OC	-0.6	3.0	2.3	1.3	-6.5
O=C(CSc1ccc(C(F)(F)F)cc1[N+](=O)[O-])Nc1ccccc1	0.9	-5.2	36.7*	0.0	-2.4
CC(O)(c1ccc(F)c(F)c1)c1nc(-c2cc(F)cc(F)c2)cs1 (stereo unspecified)	.	.	-7.6	.	.
COc1ccc(C2C(C#N)=C(N)SC(N)=C2C#N)cc1OC	19.9	-54.8	-436.3	35.7*	-58.9
Cc1cc(C(=O)O)ccc1-c1ccc(/C=C2\SC(=O)N(CC(=O)Nc3ccc4c(c3)OCO4)C2=O)o1	10.5	13.5*	6.0	46.0*	-1.6
Cn1cnnc1SCC(=O)Nc1ccccc1	-1.3	-4.5	-7.9	1.5	-4.9
COc1ccc(-c2nc3ccc(C)cn3c2Cc2ccsc2)cc1OC	.	.	-6.1	.	.
CCN(C(=O)COC(=O)C1CC1)c1c(N)n(Cc2ccccc2)c(=O)[nH]c1=O	-0.1	-3.2	9.5	0.8	-5.8
O=C(O)Cc1c[nH]c2cccc(O)c12	101.8*	-7.0	-3.0	-8.3	14.5
CSc1ccccc1C(=O)OCC(=O)NC1CC1	.	.	2.0	.	.
Cc1ccc2c(c1)c(/C=C/c1cc[n+](C)cc1)c(C)n2C	-68.0	-238.9	i	241.1*	-286.0
C=CCNC(=O)/C(C#N)=C/c1ccc(C)o1	1.2	-2.9	-2.0	-1.1	-3.0
CCC(C)N1C(=O)/C(=C/c2c(NCCCOC(C)C)nc3c(C)cccn3c2=O)SC1=S (stereo unspecified)	9.8	-4.9	-241.4	133.1*	-36.7
CCN1C(=O)c2cccc3c(Cl)ccc(c23)C1=O	-1.4	2.0	-9.5	3.3	-2.3
N#CC1=C(N)Oc2cc(O)c(Cl)cc2C1c1ccccc1F (stereo unspecified)	21.1	-8.9	-167.8	32.9*	-54.2
O=c1[nH]nc(N=Nc2c(O)[nH]c3ccc(F)cc23)c(=O)[nH]1	0.0	-1.6	-15.7	-1.4	-6.2
CCc1ccc(OCC(=O)NNC(=S)NC(=O)C2CCCCC2)c(Br)c1	0.6	2.0	-1.3	-4.4	-0.1
